# Data taken from PubChem BioAssay AID777 (Sanford-Burnham Center for Chemical Genomics, 2007).
# The campaign covered roughly 96,000 compounds. About 19,000 (20%) were called active.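 Rule for the calls: active = blocking of liver enzyme CYP2C9 beyond about 50% at 5 µM (limit read from the data); inactive = the rest.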 These entries were drawn from the full list.
# Molecular target: Cytochrome P450 2C9 (Homo sapiens) (UniProt P11712)
# Test: blockers of cytochrome P450 2C9 activity – biochemical, luminescence, ADME assay, primary screen (AID 777)
# Settings: CYP2C9 Supersomes, luciferin-H conversion, at 5 µM, stronger effect = higher value
# Sequence of Cytochrome P450 2C9 (Homo sapiens) (P11712 whole entry, looked up): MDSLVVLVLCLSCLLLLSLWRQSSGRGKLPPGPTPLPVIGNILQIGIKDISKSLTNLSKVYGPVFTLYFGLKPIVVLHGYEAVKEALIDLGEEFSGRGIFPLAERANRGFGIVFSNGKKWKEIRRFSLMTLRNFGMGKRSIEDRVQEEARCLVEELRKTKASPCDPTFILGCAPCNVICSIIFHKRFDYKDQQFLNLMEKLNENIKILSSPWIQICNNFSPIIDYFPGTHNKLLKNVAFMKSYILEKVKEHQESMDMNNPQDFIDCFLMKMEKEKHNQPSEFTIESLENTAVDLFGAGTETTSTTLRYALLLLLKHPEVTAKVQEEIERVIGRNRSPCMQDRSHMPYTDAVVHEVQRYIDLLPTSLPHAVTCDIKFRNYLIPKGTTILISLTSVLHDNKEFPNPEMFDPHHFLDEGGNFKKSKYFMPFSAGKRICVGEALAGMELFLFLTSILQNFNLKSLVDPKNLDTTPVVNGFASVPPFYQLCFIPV
row,SMILES,inhibition
1,O=C1C(C=NCC2CCCO2)=C(O)c2ccccc21 (stereo unspecified),3.5% (inactive)
2,N#Cc1ccc(-c2ccc(F)cc2)nc1Sc1ccccc1,13.2% (inactive)
3,CCOc1ccccc1NC(=O)CCc1ccc(C)o1,-185% (inactive)
4,COc1cc(/C=N/O)cc(Br)c1OCc1cccc(Cl)c1,-39.5% (inactive)
5,Cc1ccc(Cc2nc(-c3cccc(C)c3)no2)cc1,-9.2% (inactive)
6,O=c1c2c(nc3n1CCCCC3)sc1c(O)cccc12,70.6% (active)
7,O=C(COc1ccc(Cl)cc1)N1CCN(S(=O)(=O)c2ccc(Cl)cc2)CC1,0.1% (inactive)
8,Cn1c(=NC(=O)c2ccco2)sc2cccc(F)c21,1% (inactive)
9,COc1cccc(N(CC(=O)Nc2cccc(N(C)S(C)(=O)=O)c2)S(C)(=O)=O)c1,57.7% (active)
10,CCCS(=O)(=O)N1CCN(C(=O)c2cccs2)CC1,7.2% (inactive)
11,COc1ccc(OC)c(NC(=O)CC(Cc2ccccc2OC)C(=O)O)c1 (stereo unspecified),40.6% (inactive)
12,Cc1ncc(CC(=O)n2cc(C(=O)c3cc(Cl)ccc3O)cn2)s1,81.1% (active)
13,CCOc1ccc(C(=O)NC(C(=O)NCc2ccccn2)C(C)C)cc1 (stereo unspecified),6.7% (inactive)
14,Cc1c(NC(=O)C(C)OC(=O)c2cc3c4ccccc4n(C)c3s2)c(=O)n(-c2ccccc2)n1C (stereo unspecified),-4.5% (inactive)
15,CCOC(=O)c1sc(NC(=O)CSc2nc(C)cc(C(F)(F)F)n2)c(C#N)c1C,24.8% (inactive)
16,CC1CC(C)CN(CC(=O)Nc2ccc(S(N)(=O)=O)cc2)C1 (stereo unspecified),15.7% (inactive)
17,COc1ccc2c(c1OC)C(=O)OC2Nc1nc(-c2ccccc2)cs1 (stereo unspecified),8.8% (inactive)
18,CC(=O)Nc1ccc(NC(=O)c2sc3nc4c(c(-c5ccc(C)cc5)c3c2N)CCC4)cc1,-4.6% (inactive)
19,CCCSc1nc(NCc2ccco2)c2c3c(sc2n1)COC(C)(CC)C3 (stereo unspecified),45.6% (inactive)
20,CCn1cc(C(=O)N/N=C(/C)c2ccc(F)cc2)c(=O)c2cc(F)c(N3CCCC3)cc21,5.7% (inactive)
21,Cc1nnc(SCc2nc3ccccc3nc2C)s1,-5.7% (inactive)
22,O=C(NCc1ccc2c(c1)OCO2)c1cc2c(s1)CS(=O)(=O)C2,25% (inactive)
23,COc1ccc(Nc2ncc(C(=O)N3CCN(c4ccccc4OC)CC3)c3ccccc23)cc1,65.9% (active)
24,CC(C)(C)c1ccc(NC(=O)NCc2ccco2)cc1,-17.8% (inactive)

row,SMILES,inhibition
1,O=S(=O)(c1cccc(S(=O)(=O)N2CCC(n3nnc4ccccc43)CC2)c1)N1CCCCC1,88.3% (active)
2,Cc1nn(Cc2ccccc2)c(Cl)c1C(=O)OC1CCOC1=O (stereo unspecified),5.7% (inactive)
3,Cc1cc(N)n2nc(-c3ccc(C(C)(C)C)cc3)cc2n1,38.3% (inactive)
4,Cc1ccc(S(=O)(=O)NCC(=O)N2CCN(c3ccccn3)CC2)cc1,5.3% (inactive)
5,O=S(=O)(NC1CCCCC1)c1ccc(F)c2ccccc12,53.4% (active)
6,C=C(C)Cn1c(C)cc(C)c(S(=O)(=O)c2ccccc2C)c1=O,36.5% (inactive)
7,O=C(O)[C@@H]1CCCN1c1ncnc2sc3c(c12)CCC3,4.9% (inactive)
8,Cc1cc2c(cc1C)NC(c1ccccn1)C1=C(CC(C)(C)CC1=O)N2 (stereo unspecified),-11.2% (inactive)
9,COc1ccc(CCNS(=O)(=O)c2ccc(F)cc2)cc1OC,76.6% (active)
10,Cc1nnsc1S(=O)(=O)Cc1ccccc1Cl,3.2% (inactive)
11,CNC(=O)c1csc(-c2ccccc2)n1,13.2% (inactive)
12,COc1cccc(OCc2cc(/C=N/NC(=O)c3nc(Cl)c(Cl)c(N)c3Cl)ccc2OC)c1,84% (active)
13,C=CCC(NCCCO)c1cccc(OC)c1OC (stereo unspecified),-26.1% (inactive)
14,COc1nc(Oc2ccc(=O)n(C)n2)nc(N(C)C)n1,-16.1% (inactive)
15,Cc1ccccc1Nc1nc(N)nc(CN2CCN(c3ccccn3)CC2)n1,23.8% (inactive)
16,Oc1c(C(c2ccccn2)N2CCOCC2)ccc2cccnc12 (stereo unspecified),-11.4% (inactive)
17,CCCc1cc(=O)n2[nH]c(SCc3ccccc3)nc2n1,43.9% (inactive)
18,O=C(NCc1ccccc1Cl)c1csc2c1CCCCC2,-153% (inactive)
19,Cc1ccc2c(c1)C(O)(CC(=O)c1cccnc1)C(=O)N2 (stereo unspecified),8.4% (inactive)
20,OCCNc1nc2ccccc2[nH]1,2.6% (inactive)
21,CCOC(=O)n1c(SCC(=O)N(CC)CC)nc2ccccc21,30.9% (inactive)
22,C=CCc1cccc2cc(C(=O)N3CCN(C(=O)OCC)CC3)c(=O)oc12,-112% (inactive)
23,Cc1oc2nc(SCC(=O)Nc3ccc(S(N)(=O)=O)cc3)nc(NC(=O)c3ccccc3)c2c1C,15% (inactive)
24,C=C(C)C(=O)Nc1cccc(C(C)=O)c1,1.4% (inactive)

row,SMILES,inhibition
1,CN(CCCNC(=O)CN1C(=O)CC(C)(C)S(=O)(=O)c2ccccc21)C1CCCCC1,9.9% (inactive)
2,COc1cc(C(=O)N2CCN(C/C=C/c3ccccc3)CC2)cc(OC)c1C,67.7% (active)
3,CCN(CC)S(=O)(=O)c1ccc(N2CCOCC2)c(C(=O)O)c1,19.3% (inactive)
4,O=c1c2[nH]c3ccc(Cl)cc3c2ncn1Cc1ccccn1,17.6% (inactive)
5,CCS(=O)(=O)N1CCN(C(=O)c2cccs2)CC1,10% (inactive)
6,c1ccc(-c2nnc(SCc3nc4ccccc4[nH]3)o2)cc1,50.9% (active)
7,O=C(CN1CCN(C(=O)c2cccc(F)c2)CC1)Nc1ccccc1F,27.5% (inactive)
8,CCOC(=O)c1[nH]c2ccc(OC)cc2c1NC(=O)CCN1CCN(Cc2ccccc2)CC1,11.4% (inactive)
9,Cc1cccc(C)c1NC(=O)CCCSc1nnc(-c2ccco2)n1-c1ccccc1,25.6% (inactive)
10,CCCOc1ccccc1-c1nc(SCCC(=O)O)n[nH]1,-1.3% (inactive)
11,CCOC(=O)Nc1ccc(NC(=O)OCC)cc1,-16.2% (inactive)
12,Cc1cc2cc3c(cc2nc1SCC(=O)Nc1c(C)cccc1C)CCC3,61.6% (active)
13,COC(=O)[C@@H](NC(=O)NCc1cccc(OC)c1)C(C)C,-12.5% (inactive)
14,Cc1ccc(-c2ccc(=O)n(CC(=O)NCCCN3CCCCC3)n2)cc1,14% (inactive)
15,CC(=O)Nc1ccc(S(=O)(=O)N2CCC(N(C)CCC(C)C)CC2)cc1,19.4% (inactive)
16,COc1ccc(N2CCN(C(=O)CCc3nc(-c4ccc(C)cc4)no3)CC2)cc1,51.2% (active)
17,O=C(OCC(O)C(O)COC(=O)c1ccccc1)c1ccccc1 (stereo unspecified),57.1% (active)
18,CCOCCCNC(=O)c1c[nH]c2cc(C)ccc2c1=O,-8.1% (inactive)
19,O=C(Nc1nnc(-c2ccc(Cl)cc2)o1)c1ccccc1Br,26% (inactive)
20,CCOC(=O)c1c(NC(=O)/C=C/c2ccco2)sc(C)c1C,-4% (inactive)
21,CCn1c(NC(=O)c2ccccc2)c(-c2cccs2)c(=O)c2ccccc21,86.7% (active)
22,Cc1ccc(C(C(=O)NC2CCCC2)N(Cc2ccco2)C(=O)CCC(=O)Nc2ccccn2)cc1 (stereo unspecified),28.7% (inactive)
23,CC(=O)N1C(=O)C2(Nc3ccccc3N2)c2ccccc21,4.4% (inactive)
24,CCC(C)NC(=O)c1cc(Cl)ccc1OC (stereo unspecified),-166% (inactive)

row,SMILES,inhibition
1,CCOc1cc(CNCCN(C)C)c(Cl)cc1OCC(=O)NCCc1ccccc1,22.3% (inactive)
2,COc1ccccc1CNC(=O)CCCn1c(=O)c2ccccc2n(CC(=O)NC2CCCC2)c1=O,44.7% (inactive)
3,Fc1ccccc1C(c1nnnn1Cc1ccc2c(c1)OCO2)N1CCN(Cc2ccccc2)CC1 (stereo unspecified),45.6% (inactive)
4,O=C(NCc1ccco1)c1cccn2c(=O)c3c4c(sc3nc12)CCCC4,59.8% (active)
5,COc1ccc(Nc2nc(Cl)nc(NCc3ccco3)n2)cc1,5.9% (inactive)
6,CNC(=O)NCCN1CCCC1=O,35.9% (inactive)
7,CCOc1cccc(-n2nnnc2-c2ccc(OC)cc2)c1,91.4% (active)
8,Cc1ccc(-c2noc(CSc3nnc(-c4ccccc4)n3C)n2)cc1,88.3% (active)
9,Cc1ccc2c(c1)-c1c(ssc1=S)C(C)(C)N2C(=O)CN1C(=O)c2ccccc2C1=O,80.6% (active)
10,O=C(NC1CCCCC1)N1CCc2[nH]c3ccccc3c2C1,27.9% (inactive)
11,Clc1ccc(Cn2ncc3c(NCc4cccnc4)ncnc32)cc1,49.7% (inactive)
12,Cn1c(=O)n(C)c2cc(CNc3ccc(N4CCOCC4)c(C(=O)O)c3)ccc21,-13.6% (inactive)
13,N=C(N)SCc1cccc2ccccc12,-24.4% (inactive)
14,CC1CCC2(CC1)NC(=O)N(CC(=O)c1cccn1C)C2=O (stereo unspecified),-21.9% (inactive)
15,O=C1c2ccccc2C2=Nc3ccccc3SC(c3ccccc3F)C12 (stereo unspecified),8.8% (inactive)
16,CCOc1ccc(CN(Cc2ccco2)C(c2cccs2)c2nnnn2C(C)(C)C)cc1 (stereo unspecified),77.2% (active)
17,CN1CCN(CC(=O)Nc2sc3c(c2C#N)CCC(C(C)(C)C)C3)CC1 (stereo unspecified),33.8% (inactive)
18,COc1ccc(N2CCN(Cc3ccc(Br)s3)CC2)cc1,78.3% (active)
19,C=CCn1c(CSc2nc3ccccc3s2)nnc1SCC(=O)NCc1ccco1,24.7% (inactive)
20,COc1ccc2c(c1)SC(C)CC2=O (stereo unspecified),12.7% (inactive)
21,Cc1cccc(N2CCN(Cc3c(C)n(C)n(-c4ccccc4)c3=O)CC2)c1C,-16.5% (inactive)
22,COC(=O)CNS(=O)(=O)c1ccc(OC)cc1,-0.5% (inactive)
23,CCCCCOC(=O)c1ccc(N2C(=O)C3C4C=CC(C4)C3C2=O)cc1 (stereo unspecified),46.3% (inactive)
24,Cn1c(=O)c2c(n(Cc3ccccc3)c1=O)NC(=O)C2CC(=O)N1CCc2ccccc2C1 (stereo unspecified),-4.4% (inactive)
